Assay outcomes (PubChem BioAssay)
Shown are actives, neighbours in structure and some others; about 1.6% of the full set was active somewhere.
HTR5A ag = activates human HTR5A in OPRM1-OPRD1 agonist counter-screen | P47898 | HTR5A agonist assay, luminescence, cell-based | activation, % at 9.3 µM | 340,000 compounds, 0.61% hits | AID 504692; in the data active = activation mostly above about 9.5%, no sharp cut-off; inactive = mostly below about 7.6%
MOR-DOR inv ag = inverse agonists of human mu-delta opioid receptor heterodimerization; inhibition, % at 9.3 µM; 340,000 compounds, 0.21% hits; P35372+P41143; cell-based MOR-DOR heterodimer luminescence, inverse agonism; AID 504357; in the data active = inhibition above about 22%, passing the limit was not always enough
HTR2A ag = agonists of mouse serotonin 5-HT2A receptor (HTR2A); activation, % at 7.6 µM; CHO-K1 mHTR2A beta-arrestin complementation, luminescence; percent of 30 µM serotonin response; P35363; 360,000 compounds, 0.66% hits; AID 624169;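 active = activation above a run cutoff, the mean activation of all tested compounds plus 3 SD, cut at about 14% in these data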
Target sequence (P35363 whole entry, looked up): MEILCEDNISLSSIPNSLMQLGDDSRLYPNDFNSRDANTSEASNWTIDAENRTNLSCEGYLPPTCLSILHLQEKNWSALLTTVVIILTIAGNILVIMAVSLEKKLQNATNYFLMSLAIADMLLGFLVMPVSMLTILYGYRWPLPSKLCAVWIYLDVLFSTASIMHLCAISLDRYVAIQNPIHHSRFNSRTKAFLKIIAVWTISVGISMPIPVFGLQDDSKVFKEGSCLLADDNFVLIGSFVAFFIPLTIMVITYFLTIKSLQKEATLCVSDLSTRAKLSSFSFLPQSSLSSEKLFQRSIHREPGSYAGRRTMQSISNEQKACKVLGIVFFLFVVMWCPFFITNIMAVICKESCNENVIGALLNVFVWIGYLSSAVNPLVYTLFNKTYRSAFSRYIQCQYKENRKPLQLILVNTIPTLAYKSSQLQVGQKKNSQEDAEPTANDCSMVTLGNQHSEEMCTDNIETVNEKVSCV
MOR-DOR ag = OPRM1-OPRD1 heterodimerization agonism | P35372+P41143 | cells, luminescence | 340,000 compounds, 0.3% hits | activation, % at 9.3 µM; in the data active = activation above about 18%
HTR5A inv ctr = counter-screen for OPRM1-OPRD1 inverse agonists: human HTR5A inverse agonism; 340,000 compounds, 0.083% hits; inhibition, % at 9.3 µM; HTR5A cell line, luminescence; in the data active = inhibition mostly above about 23%, no sharp cut-off; inactive = mostly below about 18%
Of the large screens only hits and unclear results are named; the others gave an inactive call; ! = not confirmed by another sample.

CC1(C(=O)Nc2cccc3ncccc23)CCN1C(=O)Cc1ccc(-c2ccccc2)cc1 (stereo not drawn)	none (no result: HTR5A ag, MOR-DOR inv ag, MOR-DOR ag, HTR5A inv ctr)
CCN(c1ccccc1)S(=O)(=O)c1ccc(C(=O)N2CCN(c3ccccc3F)CC2)cc1	none (no result: HTR5A ag, MOR-DOR inv ag, MOR-DOR ag, HTR5A inv ctr)
CC(=O)Nc1ccc(NC(=S)Nc2ccc(Br)cc2)cc1	none
CC(=O)Nc1cccc(Nc2cc(C)nn2C)c1	none (no result: HTR5A ag, MOR-DOR inv ag, MOR-DOR ag, HTR5A inv ctr)
O=C(COc1ccc2ccc(=O)oc2c1)NCCCN1CCCC1=O	HTR5A ag 13
N#CCCNS(=O)(=O)c1ccc(C(=O)OCC2CCCCC2)cc1	HTR5A ag 12.3
COc1ccc(C(=O)c2no[n+]([O-])c2C(=O)c2ccc(OC)cc2)cc1	HTR5A ag 26, MOR-DOR ag 40
CCCC(=O)NC1=C(C#N)C2(CCCC2)Cc2ccccc21	HTR5A ag 11
Cc1ccc(NC(=S)Nc2ccc(Br)cc2)cc1	HTR5A ag 13
CSc1ccccc1NC(=O)c1cc(-c2cccnc2)nc2ccc(Br)cc12	HTR5A ag 13
COc1ccc(CNc2nc3nc(C)cc(C)n3n2)cc1OC	none
CC(C)CSc1nc2c(c(=O)[nH]c(=O)n2C)n1CC(O)COc1cccc2ccccc12 (stereo not drawn)	HTR5A ag 13
Cc1nc2sc(C(c3ccc(Cl)cc3)N3CC(C)OC(C)C3)c(O)n2n1 (stereo not drawn)	HTR5A ag 11.3
CCOC(=O)Nc1sc(C)c(C)c1C(=O)OCC	HTR5A ag 13.1
CCc1c(C)nc2ncnn2c1N1CCCC(C(=O)Nc2ccc(NC(C)=O)cc2)C1 (stereo not drawn)	HTR5A ag 13
Cc1ccc(NC(=O)CSc2nnc(Cn3c(=O)sc4ccccc43)n2C)cc1	none
COc1ccc(O)c(/C=N/N=C2/C(=O)Nc3ccccc32)c1	none
Cc1ccc(C(=O)NN2C(=O)/C(=C/c3cn(C)c4ccccc34)SC2=S)cc1	none
O=Cc1s/c(=N\S(=O)(=O)c2ccccc2)n(CCCCl)c1Cl	MOR-DOR inv ag 34
COC(=O)CCCn1cc(CN2CC(N3CCN(Cc4ccccc4F)CC3)CS2(=O)=O)nn1 (stereo not drawn)	none (no result: HTR5A ag, MOR-DOR inv ag, MOR-DOR ag, HTR5A inv ctr)
COc1ccc(NC(=O)c2ccc(F)cc2)cc1S(=O)(=O)Nc1cc(C)ccc1Br	HTR5A ag 12
CCOc1ccc(NC(=O)C2CCN(S(=O)(=O)c3ccc4c(c3)NC(=O)C(C)S4)CC2)cc1 (stereo not drawn)	HTR5A ag 10
CCCC(=O)Nn1cnc2c(c1=O)C1(CCCC1)Cc1ccccc1-2	none
C[C@@H]1CN([C@@H](C)CO)S(=O)(=O)c2ccc(Br)cc2O[C@H]1CN(C)Cc1ccncc1	none (no result: HTR5A ag, MOR-DOR inv ag, MOR-DOR ag, HTR5A inv ctr)
COc1ccc2nc(C)cc(N/N=C/c3ccc(F)cc3)c2c1	MOR-DOR ag 30.9
CCCCCC(=O)N1C[C@@H](n2cc(C3CC3)nn2)[C@H](O)C[C@@H]1c1ccc(C)cc1	none (no result: HTR5A ag, MOR-DOR inv ag, MOR-DOR ag, HTR5A inv ctr)
CC1CCc2c(sc3nc(C(C)(C)C)nc(N4CCN(C(=O)CCl)CC4)c23)C1 (stereo not drawn)	HTR5A ag 46, MOR-DOR ag 72
CC(OC(=O)C1=COCCO1)C(=O)NC1CCCC(C)C1C (stereo not drawn)	none (no result: HTR5A ag, MOR-DOR inv ag, MOR-DOR ag, HTR5A inv ctr)
CC1=C/C(=N\OS(=O)(=O)c2ccccc2)C(C(C)C)=CC1=O	HTR5A ag 19.8, MOR-DOR ag 186.1
CC1=C(C(=O)N2CCCCCC2)CC(CC(=O)NCC2CCCCC2)C(=O)N1Cc1ccc(F)cc1 (stereo not drawn)	none (no result: HTR5A ag, MOR-DOR inv ag, MOR-DOR ag, HTR5A inv ctr)
CC1(CO)CCCC1NCCNC1CCCC1(C)CO (stereo not drawn)	none (no result: HTR5A ag, MOR-DOR inv ag, MOR-DOR ag, HTR5A inv ctr)
CC(C)NC(=O)OC1CC2CC1[C@H]1CCCCN1C2=O (stereo partly drawn)	none (no result: HTR5A ag, MOR-DOR inv ag, MOR-DOR ag, HTR5A inv ctr)
COc1ccc(-c2cc(C(=O)O)no2)cc1	HTR5A ag 9.8
CN1C(=O)N(CC(=O)c2ccc3c(c2)OCO3)C(=O)C12CCCCC2	none (no result: HTR5A ag, MOR-DOR inv ag, MOR-DOR ag, HTR5A inv ctr)
Fc1ccc(NC(=S)N2CCN(c3cccc(C(F)(F)F)c3)CC2)cc1	none
C=CCn1c(SCC(=O)Nc2ccc(-c3nc4ccc(C)cc4s3)cc2)nnc1-c1ccccc1	MOR-DOR ag 20
CC(C)[C@H](NC(=O)N1CCn2c1nc1ccccc12)C(=O)NCC1CCCO1 (stereo partly drawn)	HTR2A ag 14.6 (no result: HTR5A ag, MOR-DOR inv ag, MOR-DOR ag, HTR5A inv ctr)
CCC1Nc2ncnc(N3CCOCC3)c2N(Cc2ccc(OC)cc2)C1=O (stereo not drawn)	none
COc1ccc(N2C(=O)CCC(C(=O)N3CCCCC3)C2c2ccc(F)cc2)cc1 (stereo not drawn)	none
C[n+]1c(/C=C/c2ccc(O)cc2)ccc2ccccc21	none
CCOCCn1c(SCc2ccc(C)cc2)nc2c1c(=O)[nH]c(=O)n2C	HTR5A ag 12.9
COc1ccc(/C=N/NC(=O)c2sccc2C)c2ccccc12	HTR5A ag 13
Cc1ccc(OCC(=O)N2CCN(c3nnc(-c4ccccc4)c4ccccc34)CC2)cc1	HTR5A ag 9.0
Cc1ccc(CNC(=O)C2CCN(S(=O)(=O)c3ccc4c(c3)CC(C)N4C(=O)C3CCC3)CC2)o1 (stereo not drawn)	HTR5A ag 11
CC(C)(C)c1ccc(/C=C/C(=O)Nc2ccncc2)cc1	HTR5A ag 13.2
c1ccc(C2[C@H]3CN(Cc4cccnc4)[C@H](c4ccccc4)C34CC2(c2ccccc2)C4)cc1 (stereo partly drawn)	none
O=C(N1CCN(c2ccccc2)CC1)C12CC3CC(CC(C3)C1)C2	none
CCOc1cc(C(=O)N/N=C/c2ccsc2)cc(OCC)c1OCC	HTR5A ag 14.0
COc1ccc(S(=O)(=O)NC(=O)C2(C)CCN2C(=O)CC2CCCC2)cc1 (stereo not drawn)	none (no result: HTR5A ag, MOR-DOR inv ag, MOR-DOR ag, HTR5A inv ctr)
Cc1c(CC(=O)N2CCN(C(=O)C3COc4ccccc4O3)CC2)c(=O)oc2c(C)c(O)ccc12 (stereo not drawn)	MOR-DOR inv ag 33.8
C=CC(=O)Nc1cccc(N(C)c2ccnc(Nc3ccc(N4CCN(C)CC4)cc3)n2)c1	none
COc1ccccc1-c1cn[nH]c1-c1ccc(OCc2ccccc2)cc1O	HTR5A ag 12.1
Cc1cc(-n2c(C)cc(C(=O)CSc3ncnc4ccccc34)c2C)no1	HTR5A ag 16
CCN(c1ccc(C)cc1C)S(=O)(=O)c1nnc(NC(=O)C(C)(C)C)s1	HTR5A ag 9.9
COC(=O)C1=C(C)N(c2ccc(C(=O)OC)cc2)C(=O)C1	none
CCOC(=O)[C@]12CCC=C1N(Cc1ccc(Cl)cc1Cl)C(=O)[C@H](CC(=O)NCc1ccc(C)o1)C2	none (no result: HTR5A ag, MOR-DOR inv ag, MOR-DOR ag, HTR5A inv ctr)
COc1ccc(C2c3c(-c4ccccc4O)n[nH]c3C(=O)N2Cc2ccco2)cc1OC (stereo not drawn)	none
CC(NC(=O)Nc1ccc(Cl)cc1)C1CCCO1 (stereo not drawn)	none
COc1ccc(NC(=O)c2[nH]c(C)c(C(C)=O)c2C)cc1S(=O)(=O)Nc1ccc(Br)cc1	HTR5A ag 13
Cc1ccc(CN2C(=O)C(Cc3ccccc3)Nc3ncnc(N4CCN(c5ccccc5)CC4)c32)cc1 (stereo not drawn)	MOR-DOR inv ag 50.9, HTR5A inv ctr 55.2
